Compound activity from PubChem.
Mcl1 Bid PPI = Mcl-1/Bid binding inhibitors, primary screen, biochemical, TR-FRET, 1536-well; 0.97% of 220,000 active; AID 1021, 2008; inhibition, % at 21.7 µM; Induced myeloid leukemia cell differentiation protein Mcl-1 (Homo sapiens), Q07820; TR-FRET Mcl-1/Bid-Dy647 peptide binding;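 active = compounds that cut the binding signal by more than half at the single screening dose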;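 note: His-tagged Mcl-1 with europium anti-His antibody binding Bid BH3 peptide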
Target sequence (Q07820 whole entry, looked up): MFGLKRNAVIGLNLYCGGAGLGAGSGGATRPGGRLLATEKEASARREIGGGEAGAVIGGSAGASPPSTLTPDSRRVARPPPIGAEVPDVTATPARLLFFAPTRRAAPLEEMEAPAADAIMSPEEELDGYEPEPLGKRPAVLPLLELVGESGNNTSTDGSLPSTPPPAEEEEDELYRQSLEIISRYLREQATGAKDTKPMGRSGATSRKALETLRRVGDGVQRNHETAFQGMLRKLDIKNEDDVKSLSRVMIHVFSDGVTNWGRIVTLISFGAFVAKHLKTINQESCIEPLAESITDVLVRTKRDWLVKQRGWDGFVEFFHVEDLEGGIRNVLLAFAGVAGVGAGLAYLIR
BCLXL inh = inhibitors of human Bcl-xL, primary screen, biochemical, fluorescence polarization, HTS. inhibition, % at 10.9 µM. Bcl-2-like protein 1 (Homo sapiens), Q07817. AID 2129, 2009. GST-Bcl-xL / FITC-Bim BH3 peptide fluorescence polarization. 0.7% of 320,000 active;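 active = inhibition above the mean of all tested compounds plus 3 SD, cutoff set per campaign, cut at about 30% in these data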;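 note: inhibitors lower millipolarization by displacing the labeled peptide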
Target sequence (Q07817 whole entry, looked up): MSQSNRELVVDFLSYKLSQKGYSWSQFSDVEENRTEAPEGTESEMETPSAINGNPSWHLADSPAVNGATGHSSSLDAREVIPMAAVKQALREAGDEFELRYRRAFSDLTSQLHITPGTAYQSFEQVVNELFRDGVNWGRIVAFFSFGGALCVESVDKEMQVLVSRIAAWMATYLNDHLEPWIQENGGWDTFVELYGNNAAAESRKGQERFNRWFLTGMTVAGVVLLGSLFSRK
MCL1-BIM inh = inhibitors of MCL1 binding to BIM-BH3, primary screen, biochemical, fluorescence polarization; Induced myeloid leukemia cell differentiation protein Mcl-1 (Homo sapiens), Q07820; GST-MCL1 / FITC-Bim-BH3 fluorescence polarization; inhibition, % at 10.9 µM; 0.68% of 320,000 active; AID 2057, 2009;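 active = inhibition above the mean inhibition of all tested compounds plus 3 SD, set per campaign, cut at about 40% in these data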;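 note: higher means more loss of mP so more displacement of Bim peptide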
Mcl1 Noxa PPI = Mcl-1/Noxa binding inhibitors, primary screen, biochemical, TR-FRET, 1536-well | Induced myeloid leukemia cell differentiation protein Mcl-1 (Homo sapiens), Q07820 | TR-FRET Mcl-1/Noxa peptide binding, 2 h | inhibition, % at 21.7 µM | 1.5% of 220,000 active;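 active = compounds that cut the protein-peptide binding signal by more than 50% relative to plate controls in a single-dose test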;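 note: His-tagged Mcl-1 with rhodamine Noxa BH3 peptide and terbium anti-His antibody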
GLD-1 RNA inh = GLD-1/TGE RNA complex disruptors, primary screen, biochemical, fluorescence polarization; Female germline-specific tumor suppressor gld-1 (Caenorhabditis elegans), Q17339; purified GLD-1 + fluorescein TGE RNA; inhibition, % at 5.96 µM; 0.44% of 320,000 active;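 active = percent inhibition above a per-plate cutoff, the plate mean of test compounds plus 3 SD, cut at about 30% in these data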
Bim-Mcl-1 = inhibitors of Bim peptide binding to Mcl-1, primary screen, biochemical, bead-based flow cytometry, multiplex; Induced myeloid leukemia cell differentiation protein Mcl-1 (Homo sapiens), Q07820; Bim peptide-Mcl-1 binding; AID 1009, 2008; 0.1% of 190,000 active; inhibition, % at 10 µM; in the data active = inhibition above about 40%
GLD1 RNA confirm = GLD-1/TGE RNA binding inhibitors, retest, confirmation, biochemical, fluorescence polarization, triplicate; shares compounds with GLD-1 RNA inh; inhibition, % at 5.96 µM; 10% of 550 active; GLD-1/FL-TGE RNA fluorescence polarization; AID 2459, 2010;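 active = average inhibition across triplicates above the hit cutoff set in the primary screen, cut at about 32% in these data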
Hits are given with their value; - = inactive; . = no result shown. Most compounds without a hit are left out; they make up all but 2.3% or so of the library.

SMILES	Mcl1 Bid PPI	BCLXL inh	MCL1-BIM inh	Mcl1 Noxa PPI	GLD-1 RNA inh	Bim-Mcl-1	GLD1 RNA confirm
Cc1ccccc1C1C2=C(Nc3[nH]n(-c4ccccc4)c(=O)c31)c1ccccc1C2=O (stereo not given)	-	-	-	-	-	-	.
Cc1cc(C(=O)CCC(=O)NCC(=O)Nc2c(C)cccc2C)c(C)s1	.	.	.	.	-	.	.
COc1ccc(CNCCC(c2ccccc2)C2CCOC(C)(C)C2)cc1 (stereo not given)	-	-	-	-	49	-	-
CCN(CC)CCNC(=O)c1ccc(NC(=O)C2CC(=O)N(CCc3ccc(OC)c(OC)c3)C2)cc1 (stereo not given)	.	-	-	.	-	.	.
N#Cc1cn(Cc2ccncc2)c(=O)[nH]c1=O	-	-	-	-	-	-	.
Cn1cc([N+](=O)[O-])c(C(=O)Nc2ccc(-c3nc4ccccc4o3)cc2)n1	-	-	-	-	-	.	.
Cn1cc(CN2CCC(Oc3ccc(C(=O)N4CCCCC4)cc3)CC2)cn1	.	-	-	.	-	.	.
CC(=O)Nc1cccc(Oc2nc(-c3ccccn3)nc3ccccc23)c1	-	-	-	-	31	.	-
COc1ccccc1Oc1c(C)oc2c(CN3CCN(CCO)CC3)c(O)ccc2c1=O	-	95	112	-	61	-	-
CC(=O)Nc1scc(C)c1-c1nc2ccccc2s1	-	-	-	-	-	.	.
Cc1cc(C)cc(NC(=O)N2CCN(Cc3ccc4c(c3)OCO4)CC2)c1	-	-	-	-	-	.	.
Cc1cc(Oc2ccc(=O)[nH]n2)nc(Cl)n1	-	40	-	-	35	.	-
CCCCC1=CC2=CC(=O)C(C)(OC(=O)CC)C(=O)C2=CN1CC(C)C (stereo not given)	-	34	41	-	31	.	-
CCN(Cc1ccccc1)C(=O)CSc1ncn[nH]1	.	-	-	.	-	.	.
Cc1ccc(S(=O)(=O)c2cc3ccc(O)cc3oc2=O)cc1C	.	-	-	.	32	.	-
COc1ccc(CN2C(=O)CN=C2Nc2cc(C)ccc2C)cc1	-	-	-	-	33	-	-
O=C(NCc1cccnc1)c1cc2nc(-c3cccs3)cc(C(F)(F)Cl)n2n1	-	-	-	-	-	-	.
CC(=O)Oc1cccc2c1C(=O)c1c(OC(C)=O)cc(C(=O)O)cc1C2=O	-	-	-	-	52	-	41
N#Cc1c(-c2cccnc2)c2c([nH]c1=S)CCCC2	-	-	-	-	-	-	.
COc1ccc2nc(N3CCCCC3)c(C#N)cc2c1	-	32	-	-	46	-	65
COc1ccc2nc(SCC(=O)N3CCCCC3)c(C#N)cc2c1	-	-	-	-	-	-	.
CC1CCC(C(C)C)C(OC(=O)C2=C3c4ccccc4S(=O)(=O)N3CC2)C1 (stereo not given)	-	-	-	-	49	-	-
COC(=O)/C(=C/c1ccco1)NC(=O)c1ccc(Br)o1	-	-	-	-	-	-	.
CCCCC(=O)Nc1ccc2oc(-c3cccnc3)nc2c1	.	-	-	.	-	-	.
Cc1ccccc1C(=O)N1CCN(CCNC(=O)C(=O)Nc2ccc(Br)cc2)CC1	.	-	-	.	-	.	.
SMILES	Mcl1 Bid PPI	BCLXL inh	MCL1-BIM inh	Mcl1 Noxa PPI	GLD-1 RNA inh	Bim-Mcl-1	GLD1 RNA confirm
COC(=O)C(N)Cc1ccc(O)c(O)c1 (stereo not given)	-	-	-	-	71	-	-
Cc1onc(-c2c(Cl)cccc2Cl)c1C(=O)Nc1ccc(C(N)=O)cc1	.	-	-	.	-	.	.
CC(C(O)C12CC3CC(CC(C3)C1)C2)N1CCCCC1 (stereo not given)	-	-	-	-	-	-	.
CCOC(=O)N1CCN(C(=O)c2cccc(F)c2)CC1	-	-	-	-	-	-	.
COc1ccc2c(c1)cc(C(=O)N[C@@H](Cc1ccccc1)C(=O)O)n2C	.	-	-	.	44	.	-
Cc1cc(NC(=O)/C=C/c2ccccc2Cl)n(-c2nc3ccccc3[nH]2)n1	66	-	-	-	34	-	-
CC(C)C1=C2OC(N)=C(C#N)C(C#N)=C2C(C)CC1 (stereo not given)	.	35	-	.	39	-	-
Cc1ccc2nc3nc(NCC4CCCO4)c(C(=O)NC4CCCC4)cc3c(=O)n2c1 (stereo not given)	-	-	-	-	-	-	.
CN1C2C=C3C(C#N)=C(N)C(C#N)(C#N)[C@@H](c4cccs4)C3C1CC2 (stereo not given in full)	-	43	46	-	33	-	-
O=C(CCc1ccc(S(=O)(=O)N2CCOCC2)cc1)N/N=C/c1ccc(F)cc1F	-	-	-	-	-	-	.
CCCn1c(C)cc(C(=O)CN2C(=O)c3cccc(N)c3C2=O)c1C	-	-	-	-	35	-	-
CC(C)/C=C/C(=O)N1CCC(N2CCC(C(=O)NCc3ccccn3)CC2)CC1	.	-	-	.	35	.	-
COc1nnc(-c2ccc(C)c(S(=O)(=O)NCCO)c2)c2ccccc12	-	39	-	-	49	-	-
Cc1cc2n(n1)C(c1ccccc1)CC(c1ccc(Br)cc1)=N2 (stereo not given)	-	-	-	-	53	-	-
Cc1ccc(C(=O)/C=C\NCc2ccccc2)cc1	-	-	-	-	-	-	.
Cc1ccc[n+](-c2nc([O-])sc2/C=N/Nc2ccc([N+](=O)[O-])cc2)c1	-	42	40	-	39	.	39
O=C(NCCc1ccncc1)Nc1cccc(Cl)c1	-	-	-	-	-	-	.
CCn1c(CSc2nnc(-c3cccnc3)n2-c2ccccc2C)nc2cc(C(=O)O)ccc21	-	30	-	-	46	-	-
CNC(=O)c1c(I)c(C(=O)NCC(=O)Nc2c(I)c(C(=O)O)c(I)c(C(=O)NCCO)c2I)c(I)c(N(C)C(C)=O)c1I	.	-	-	.	-	.	.
CCOc1ccccc1NC(=O)C1CCN(C(=O)Cc2ccccc2)CC1	-	-	-	-	-	-	.
Cc1ccc(NC(=O)CN2CCN(c3ccccn3)CC2)cc1S(=O)(=O)N(C)C	-	-	-	-	54	-	-
COc1ccc(N2C(=O)C3CCCN3C2c2ccc(C)o2)cc1 (stereo not given)	-	-	-	-	-	-	.
